Screening results as filed in PubChem.
This is a sample that favours compounds with a hit; in the whole collection about 1.3% have one here.
Vif-A3G inh: inhibitors of Vif-APOBEC3G interaction. Q9HC16. HeLa A3G-eYFP + Vif (tagged APOBEC3G with the HIV-1 protein that degrades it), YFP fluorescence, overnight. 0.076% of 410,000 active. Potency, µM (titrated, usually from 46.1 µM), for the others: top-dose activity, negative = active, actives largely listed as inhibitors; note: potency is the fitted concentration of half-maximal effect; % is set by controls: 0 for no effect and ±100 for the full control effect; nearly all actives have a fitted effect of over 60% in size
Target sequence (Q9HC16 whole entry, looked up): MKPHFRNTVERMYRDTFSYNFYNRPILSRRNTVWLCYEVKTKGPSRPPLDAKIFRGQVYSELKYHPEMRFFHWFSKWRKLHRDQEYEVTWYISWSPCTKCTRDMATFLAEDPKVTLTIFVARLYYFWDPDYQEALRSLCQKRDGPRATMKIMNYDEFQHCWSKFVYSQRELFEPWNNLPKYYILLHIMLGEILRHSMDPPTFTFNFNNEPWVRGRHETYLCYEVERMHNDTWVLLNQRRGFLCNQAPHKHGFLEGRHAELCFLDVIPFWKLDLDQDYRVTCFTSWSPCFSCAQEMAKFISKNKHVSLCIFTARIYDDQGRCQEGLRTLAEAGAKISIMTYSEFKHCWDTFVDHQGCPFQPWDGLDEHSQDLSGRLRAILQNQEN
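Read-out is eYFP fluorescence (Ex 488/Em 500-530) from Vif-expressing HeLa A3G-eYFP cells; more signal means A3G escaped Vif-mediated degradation. Cells plated overnight, compound pinned in, incubated overnight at 37 deg C.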
ALOX12 inh: inhibitors of human 12S-lipoxygenase ALOX12 | purified 12hLO, xylenol orange hydroperoxide absorbance | Potency, µM (series often up to 108 µM), without a hit: top-dose activity change, negative = inhibition, most hits filed as inhibitors | P18054 | 1.1% of 580,000 active; note: potency is the fitted concentration of half-maximal effect; % is set by controls: 0 for no effect and ±100 for the full control effect
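Hydroperoxide product was detected by ferrous iron/xylenol orange as the 573 to 405 nm absorbance ratio. Arachidonic acid at 40 uM (final) was turned over for 30 min at room temperature by 150 nM human 12hLO, pH 7.0 Hepes buffer, after 15 min compound preincubation.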
TRPML1 inh: blocks the human TRPML1 channel. TRPML1-inducible cells, Ca2+ dye fluorescence, FDSS; stronger effect = lower value; inhibition of EC80 agonist-evoked calcium signal. activity change, negative = inhibition, % (no concentration beside the values). 0.02% of 390,000 active; in the data active = activity change below about -50%; inconclusive = between about -30% and that limit;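 note: stimulus is agonist 54-4 at its EC80 concentration; % is set by controls: 0 for no effect and ±100 for the full control effect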
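Calcium fluorescence in TRPML1-DL cells induced overnight with Tet: a 110 s read after compound pin addition, then a 110 s antagonist read after challenge with 54-4 at 4 uM final (EC80).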
TRPML1 agonist: human mucolipin-1 channel agonism | AID 624414 | 0.12% of 410,000 active | Q9GZU1 | TRPML1-expressing cells, Ca2+ dye fluorescence, FDSS | activation, % (test concentration not listed); in the data active = activation above about 50%; inconclusive = mostly about 30% to 49%; note: 0% is about no effect
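Agonist activity was taken from a 110 s kinetic Ca2+ dye read on the FDSS after pinning compounds onto TRPML1-DL cells. The cells were seeded at 1,500/well with Tet inducer, incubated about 16 h, then dye-loaded at room temperature.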
Glioma ERSR ind: induces the endoplasmic reticulum stress response in human glioma cells; U87-MG GRP78 promoter luciferase reporter, 16 h; Potency, µM, without a hit: at the highest dose activation, usual class: activators; 0.02% of 420,000 active; note: potency is the fitted concentration of half-maximal effect; series mostly up to about 76 µM; % of control where 0% means no effect; nearly all actives have a fitted effect of over 35% in size
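Stably transfected U87-MG glioma cells carrying a GRP78-based luciferase sensor; 16 h compound incubation. Luminescence end-point read 10 min after Bright-Glo addition at room temperature.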
Vif-A3F inh: inhibitors of Vif-A3F interaction | 0.2% of 390,000 active | HeLa A3F-eYFP + Vif (tagged APOBEC3F with the HIV-1 protein that degrades it), YFP fluorescence increase | Potency, µM (series often up to 46.1 µM), without a hit: top-dose activity, negative = active | AID 602313; note: potency is the fitted concentration of half-maximal effect; % of control where 0% means no effect; nearly all actives have a fitted effect of over 65% in size
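Fluorescence increase (Ex 488/Em 500-530) after overnight compound treatment at 37 deg C flags inhibition of Vif-driven A3F-eYFP loss in stable HeLa A3F-eYFP/Vif cells seeded overnight beforehand.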
Numbers without * were called inactive; ? = inconclusive; . = no result given; [ ] = another dose, or the depositor's remark. Unless noted, calls come from the whole dose curve; as a rule, active = well fitted curve in the direction sought with a large enough effect; inconclusive = small, poorly fitted or top-dose-only effect, or another doubt; inactive = no such curve, though single readings can be large; an effect the other way counts as inactive or inconclusive.

SMILES | Vif-A3G inh | ALOX12 inh | TRPML1 inh | TRPML1 agonist | Glioma ERSR ind | Vif-A3F inh
COc1cccc(COC(=O)c2ccc3c(c2)NC(=O)CS3)c1 | . | 3% | . | . | . | .
CC(C)(C)c1ccc(/C=N/NC(=S)NCc2ccccc2)cc1 | 2% | 45µM* | -13 | 1 | -3% | -6%
O=C(O)c1ccccc1NC(=S)NC(=O)c1cccc2ccccc12 | 0% | 20µM* | 9 | 2 | -5% | 12%
CCOc1ccc2oc(=O)c(-c3ccccc3)c(C)c2c1 | . | 26% | . | . | . | .
CCOc1ccc(C(=O)NC(=S)Nc2ccccc2N2CCC(C)CC2)cc1[N+](=O)[O-] | -1% | 35µM* | -3 | 3 | -4% | -3%
COc1ccc(C=C2NC(=S)NC2=O)cc1 | 2% | -17% | -1 | -1 | 2% | -9%
C=CCOC(=O)C1=C(C)NC(C)=C(C(=O)OCC=C)C1c1cn(-c2ccccc2)nc1-c1ccco1 | 8.9µM* | -10% | 26 | 1 | -7% | -13%
CN(C)c1ccnc(-c2ccccc2C(F)(F)F)n1 | . | 50µM* | . | . | -1% | .
CCn1c(-c2cc(-c3cc(OC)ccc3OC)nc3ccccc23)n[nH]c1=S | 3% | 20µM* | -13 | 4 | -5% | -3%
Cc1c(CCC(=O)N2CCCC2)c(=O)oc2c(C)c(O)ccc12 | . | 18% | . | . | . | .
CCc1ccccc1N1CSC2=C(C#N)C(c3ccccc3F)CC(=O)N2C1 (stereo not drawn) | 0% | 3.2µM* | -10 | 0 | 2% | -7%
N#C/C(=C\c1cc(Cl)cc(Cl)c1O)C(=O)NC1CCCCC1 | 0% | 7.1µM* | -1 | 7 | -6% | -22%
O=C(N/C=C/c1ccco1)OCc1ccccc1 | -1% | 40µM* | 10 | 0 | -1% | ?
CCn1cnc2c1c(=O)n(CC(=O)NC(C)c1ccccc1F)c(=O)n2Cc1ccccc1 (stereo not drawn) | . | -36% | . | . | . | .
Oc1ccccc1CNc1cnc2ccccc2c1 | -3% | ? | -14 | 0 | 9% | -10%
COc1ccccc1NC(=O)c1oc2ccccc2c1NC(=O)c1cccc(OC)c1OC | 5.6µM* | -5% | 6 | 0 | -3% | -12%
Cc1ccc(-c2csc3nc[nH]c(=S)c23)cc1 | -1% | 35µM* | -11 | 1 | 5% | -9%
CC(=O)C1=CCC(c2ccc(C)o2)N(S(=O)(=O)c2ccc(C)cc2)C1 (stereo not drawn) | -14% | 10µM* | . | 0 | -5% | .
COc1cccc2oc(SC)cc(=O)c12 | . | . | . | . | -10% | .
Cc1ccc(/C=N/n2c(-c3ccccc3)n[nH]c2=S)cc1 | 2% | ? | 20 | 2 | 2% | 1%
COc1ccc(/C=C2/SC(=S)N(CC(=O)O)C2=O)cc1OCc1ccc(Cl)cc1 | 6% | -7% | 29 | 0 | 8% | 0%
CCOC(=O)C(=NC(C)CC)NNc1ccc(Br)cc1 (stereo not drawn) | -25% | 28µM* | -8 | 0 | 0% | -4%
COc1ccc2c(=O)c(-c3ccccc3)coc2c1 | 4% | 2% | 4 | 0 | -7% | -13%
O=C(N/N=C/c1ccccc1)c1ccc2c(c1)OCO2 | -4% | 10% | -12 | 0 | -11% | 0%
O=C(Cc1cccc(Cl)c1)N1CCCC(c2nn(-c3cccc(Cl)c3)c(=O)[nH]2)C1 (stereo not drawn) | . | 16µM* | . | . | . | .
CCOC(=O)c1[nH]c(=S)n(-c2ccccc2)c1C(=O)OCC | -4% | 7.1µM* | 17 | 1 | -1% | 0%
NC(=S)Nc1ccc(Cl)c(Cl)c1 | -10% | ? | 3 | -1 | -1% | -3%
COCCNc1ncnc2ccc(-c3ccccc3C)cc12 | . | 28µM* | . | . | -3% | .
CCCNC(=S)Nc1ccc(Br)cc1 | 1% | ? | 2 | 0 | 4% | 5%
CCC(c1nc2ccccc2[nH]1)n1c(=O)c(-c2ccco2)nc2ccccc21 (stereo not drawn) | . | 25µM* | . | . | . | .
